{"source": "PubChem BioAssay AID1117263", "about": "(The Scripps Research Institute Molecular Screening Center, 2014)", "note": "The campaign covered roughly 2,300 compounds. About 300 (13%) were called active.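 Rule for the calls: active = mean inhibition of the replicates above the hit cutoff set in the primary screen (cut at about 17% in these data); inactive = the rest.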 Not all results are given here.", "data": [{"target": "Sialate O-acetylesterase (Homo sapiens) (UniProt Q9HAT2)", "sequence (Q9HAT2 whole entry, looked up)": "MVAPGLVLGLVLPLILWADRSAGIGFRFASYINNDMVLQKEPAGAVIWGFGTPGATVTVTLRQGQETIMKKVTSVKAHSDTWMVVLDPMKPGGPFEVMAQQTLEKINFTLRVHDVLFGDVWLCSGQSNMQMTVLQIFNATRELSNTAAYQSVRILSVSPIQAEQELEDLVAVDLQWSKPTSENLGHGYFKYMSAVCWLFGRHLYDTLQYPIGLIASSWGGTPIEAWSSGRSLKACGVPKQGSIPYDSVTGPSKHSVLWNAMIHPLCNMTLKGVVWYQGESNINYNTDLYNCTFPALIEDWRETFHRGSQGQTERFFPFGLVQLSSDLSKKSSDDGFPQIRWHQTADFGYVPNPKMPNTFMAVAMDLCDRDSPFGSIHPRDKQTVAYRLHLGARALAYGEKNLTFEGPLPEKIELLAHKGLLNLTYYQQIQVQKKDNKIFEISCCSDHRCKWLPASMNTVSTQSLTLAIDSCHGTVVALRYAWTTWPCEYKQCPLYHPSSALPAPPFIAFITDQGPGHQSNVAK", "assay": "human SIAE inhibitors, retest, confirmation, biochemical, fluorescence polarization, FP-Rh probe, triplicate (AID 1117263);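 note: 0% = SIAE with DMSO and probe and 100% = probe without SIAE; inhibitors lower polarization as more probe stays unbound to SIAE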", "settings": "SIAE FP-Rh activity-based probe, at 9.66 µM, hits give high values", "values": [{"smiles": "CN(CC(=O)Nc1cccc(F)c1)CC(=O)Nc1cccc([N+](=O)[O-])c1", "inhibition": "1.24% (inactive)"}, {"smiles": "Oc1ccc(CNc2ccccc2O)cc1", "inhibition": "-1.96% (inactive)"}, {"smiles": "Cc1ccc(C2Nc3cccc4cccc(c34)N2)cc1", "inhibition": "7.48% (inactive)"}, {"smiles": "COc1cccc(/C=N/Nc2cc(C)nc(-c3ccccc3O)n2)c1O", "inhibition": "-14.6% (inactive)"}, {"smiles": "COc1ccc(C2OCC3(CO2)SC(=O)NC3=O)cc1OC", "note": "(stereo unspecified)", "inhibition": "-9.1% (inactive)"}, {"smiles": "CCN(C(=O)COC(=O)C1CCN(S(=O)(=O)c2ccc(C)c(C)c2)CC1)C1CCS(=O)(=O)C1", "note": "(stereo unspecified)", "inhibition": "2.26% (inactive)"}, {"smiles": "CCOc1ccc(Nc2nc(Cc3nnc(SCC(=O)c4ccc(C)cc4)o3)cs2)cc1", "inhibition": "5.41% (inactive)"}, {"smiles": "CC(=O)CSc1nnc(CSc2ncccn2)n1C1CCCCC1", "inhibition": "-1.2% (inactive)"}, {"smiles": "Nc1ccc2nc3c(=O)[nH]c(=S)[nH]c3nc2c1", "inhibition": "32.7% (active)"}, {"smiles": "CC(C)CCNC(=O)C1CCCN(S(=O)(=O)c2ccc(F)cc2)C1", "note": "(stereo unspecified)", "inhibition": "1.12% (inactive)"}, {"smiles": "Cc1nc2ccc(C(=O)N3CCSCC3)cc2s1", "inhibition": "-7.27% (inactive)"}, {"smiles": "Cn1cccc1/C=N/NC(=O)CNc1cccc2ccccc12", "inhibition": "5.62% (inactive)"}, {"smiles": "CC(NS(=O)(=O)c1ccc(Cl)cc1)C(=O)Nc1ccc2c(c1)OCCO2", "note": "(stereo unspecified)", "inhibition": "-0.44% (inactive)"}, {"smiles": "O=C(CC[C@H]1O[C@@H](n2ccc(=O)[nH]c2=O)[C@H](O)[C@@H]1O)N[C@H](Cc1ccccc1)C(=O)NCCCN1CCCC1=O", "inhibition": "32.5% (active)"}, {"smiles": "COc1ccc(Cc2nc3ccc(C(=O)N4CCC(N(C)C)C4)cc3o2)cc1", "note": "(stereo unspecified)", "inhibition": "-0.71% (inactive)"}, {"smiles": "CCOC(=O)C1Sc2[nH]c(=O)sc2C(c2ccc(Cl)cc2)C1C(=O)OCC", "note": "(stereo unspecified)", "inhibition": "5.84% (inactive)"}, {"smiles": "S=C(Nc1ccc(Br)cc1)NC1CCN(Cc2ccccc2)CC1", "inhibition": "2.28% (inactive)"}, {"smiles": "c1ccc2[nH]c(-c3nc4ccccc4[nH]3)nc2c1", "inhibition": "5.66% (inactive)"}, {"smiles": "CC1CCCCC1NC(=O)/C(C#N)=C/C=C/c1ccccc1[N+](=O)[O-]", "note": "(stereo unspecified)", "inhibition": "-0.36% (inactive)"}, {"smiles": "O=C1CCN(C(=S)NCCc2ccccc2)CC1", "inhibition": "-3.6% (inactive)"}, {"smiles": "Oc1ccc(N=Cc2c(O)ccc3ccccc23)cc1", "inhibition": "-1.4% (inactive)"}, {"smiles": "CC1(C)C/C(=C(/C#N)C(N)=O)CCO1", "inhibition": "-3.01% (inactive)"}, {"smiles": "CCC(C)c1ccc(O)c(/C=N/O)c1", "note": "(stereo unspecified)", "inhibition": "8.65% (inactive)"}, {"smiles": "O=C(N/N=C/c1ccc(O)c2ccccc12)c1cccnc1", "inhibition": "-1.25% (inactive)"}, {"smiles": "Cc1ccc(C(=O)N/C(=C/c2ccc(-c3cccc([N+](=O)[O-])c3)o2)C(=O)NCCCN(C)C)cc1", "inhibition": "0.77% (inactive)"}, {"smiles": "O=C(O)Cc1sc(-c2ccccc2)nc1-c1cccs1", "inhibition": "-3.2% (inactive)"}, {"smiles": "O=C1CC(c2ccccc2)=NN1c1ccc([N+](=O)[O-])cc1", "inhibition": "-0.43% (inactive)"}, {"smiles": "COc1ccc(OC)c(CN2CCN(C(=O)CNC(=O)c3cc(C)cc(C)c3)CC2)c1", "inhibition": "-0.63% (inactive)"}, {"smiles": "C=CCN1C(=O)[C@@H](CC(=O)NCC2CCCCC2)[C@]2(C(=O)OC)CCCCC=C12", "inhibition": "4.13% (inactive)"}, {"smiles": "NNC(=O)c1oc2nc(-c3ccccc3)cc(-c3ccco3)c2c1N", "inhibition": "56% (active)"}, {"smiles": "O=C1CCCC(O)=C1N=Nc1ccc(S(=O)(=O)N2CCOCC2)cc1", "inhibition": "3.36% (inactive)"}, {"smiles": "CN1c2ccc(C=O)c3c(C=O)ccc(c23)N(C)C1(C)C", "inhibition": "4.27% (inactive)"}, {"smiles": "CCN(CC)CCCC(C)n1c2nc(=O)[nH]c(=O)c-2nc2cc(Cl)ccc21", "note": "(stereo unspecified)", "inhibition": "25.5% (active)"}, {"smiles": "O=c1[nH]n(-c2ccc([N+](=O)[O-])cc2)c(=O)c2ccccc12", "inhibition": "19% (active)"}, {"smiles": "CCCCn1c(N)c(N(CC(C)C)C(=O)CSc2ccc([N+](=O)[O-])cc2)c(=O)[nH]c1=O", "inhibition": "4.78% (inactive)"}, {"smiles": "Cc1[nH]c2ccccc2c1C(=O)CSCC(=O)O", "inhibition": "-9.03% (inactive)"}, {"smiles": "COc1ccc2[nH]c(=S)cc(C)c2c1", "inhibition": "-5.42% (inactive)"}, {"smiles": "CCOc1ccccc1Nc1ccc(C(=O)O)cc1[N+](=O)[O-]", "inhibition": "-0.47% (inactive)"}, {"smiles": "O=C(NNc1c2ccccc2nc2ccccc12)c1cc2ccccc2cc1O", "inhibition": "13.8% (inactive)"}, {"smiles": "CN(C)c1ccc(N/C=C/C(=O)C(F)(F)F)cc1", "inhibition": "2.35% (inactive)"}, {"smiles": "CCOc1ccc(Nc2nc(Cc3nnc(SCC(=O)NC4CCCC4)n3C)cs2)cc1", "inhibition": "5.78% (inactive)"}]}]}
